Source: PubChem
UHRF1 binding: UHRF1 methylated DNA binding inhibitors, primary screen, counter-screen for MBD2 inhibitor project, biochemical, TR-FRET, human UHRF1, single concentration. inhibition, % at 4.4 µM. AID 687016, 2013. 370,000 tested, 0.75% active. E3 ubiquitin-protein ligase UHRF1 (Homo sapiens), Q96T88. UHRF1 binding to methylated oligo; in the data active = inhibition above about 21%;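 note: UHRF1 SRA domain binding a hemimethylated CpG hairpin DNA probe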
PRMT1 FP inh: PRMT1 methyltransferase inhibitors, primary screen, biochemical, fluorescence polarization; Protein arginine N-methyltransferase 1 (Homo sapiens), Q99873; recombinant PRMT1, activity-based probe fluorescence polarization; inhibition, % at 2.79 µM; 370,000 tested, 1.3% active; AID 652257, 2013;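 active = inhibition above about 21% made by adding two undisclosed values, limit read from the data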
Target sequence (Q99873 whole entry, looked up): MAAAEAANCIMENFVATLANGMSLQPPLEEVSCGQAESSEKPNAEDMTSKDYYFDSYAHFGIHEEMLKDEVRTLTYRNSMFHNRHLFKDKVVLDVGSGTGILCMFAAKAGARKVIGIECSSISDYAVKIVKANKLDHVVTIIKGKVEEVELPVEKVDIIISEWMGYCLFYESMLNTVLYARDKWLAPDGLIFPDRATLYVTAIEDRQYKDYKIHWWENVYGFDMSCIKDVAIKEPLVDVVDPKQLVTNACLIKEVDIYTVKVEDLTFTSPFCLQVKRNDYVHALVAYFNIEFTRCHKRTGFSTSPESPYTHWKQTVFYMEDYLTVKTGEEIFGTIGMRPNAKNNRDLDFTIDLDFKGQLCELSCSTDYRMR
PfGluPho inh: PfG6PD enzyme inhibitors, primary screen, biochemical, fluorescence intensity, uHTS. glucose-6-phosphate dehydrogenase-6-phosphogluconolactonase (Plasmodium falciparum 3D7). PfGluPho enzyme, NADPH resazurin-diaphorase fluorescence. inhibition, % at 20 µM. 350,000 tested, 0.78% active. AID 504690, 2011;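 active = inhibition reaching at least a set limit at 20 µM in the primary screen, cut at about 59% in these data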
MBD2 DNA inh: inhibitors of MBD2 binding to methylated DNA, primary screen, biochemical, TR-FRET, DNA-binding domain, human; Methyl-CpG-binding domain protein 2 (Homo sapiens), Q9UBB5; MBD2 binding to methylated oligonucleotide; inhibition, % at 4.4 µM; 370,000 tested, 0.31% active; in the data active = inhibition above about 13%
M18AAP inhibitor: PfM18AAP inhibitors, malaria aminopeptidase, primary screen, biochemical, QFRET, recombinant enzyme; H-Glu-NHMec fluorogenic cleavage; inhibition, % at 7.35 µM; 290,000 tested, 1.2% active; AID 1822, 2009;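 active = inhibition above the campaign mean inhibition over all tested compounds plus 3 SD, cut at about 28% in these data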
Each line names hits and unclear results; the compound was inactive in the other large screens. This is a sample that favours compounds with a hit; in the whole collection about 3.3% have one here.

O=C(NCc1ccc(F)c(F)c1)C1CCC(CNS(=O)(=O)c2cccc3cccnc23)CC1 (stereo not drawn)	none (no result: PfGluPho inh, M18AAP inhibitor)
CCOC(=O)C1C(c2cccc(F)c2)NC(=S)NC1(O)C(F)(F)F (stereo not drawn)	UHRF1 binding 28.9
CCOc1ccc(C(=O)NC(=S)Nc2ccccc2N2CCCCC2)cc1[N+](=O)[O-]	none
COCCNC(=S)Nc1ccc(S(=O)(=O)Nc2cnc3ccccc3n2)cc1	UHRF1 binding 37
COc1ccc(/C=N/NC(=O)c2nn(-c3ccccc3)c(=O)c3c(N)scc23)cc1	PRMT1 FP inh 22
COc1cccc(-c2cc3nc(C)c(C)c(N4CCN(Cc5ccco5)CC4)n3n2)c1	none (no result: PfGluPho inh, M18AAP inhibitor)
O=C(CCn1nnc2ccccc21)N1CCN(c2ccc(F)cc2)CC1	none (no result: PfGluPho inh, M18AAP inhibitor)
CCCCCCCCN1CCS(=O)(=O)N(Cc2ccc(F)cc2)C(C(=O)OC)C1 (stereo not drawn)	none (no result: PfGluPho inh, M18AAP inhibitor)
Cc1cc(C)c2nc(N3CCCN(C(=O)c4ccco4)CC3)c(C#N)cc2c1	PRMT1 FP inh 22.3
Nn1c(-c2ccco2)n[nH]c1=S	M18AAP inhibitor 28.6
O=C1NC(=O)N2CCSC2(Cc2ccccc2)N1 (stereo not drawn)	PRMT1 FP inh 21 (no result: M18AAP inhibitor)
O=C(NCCO)[C@H](Cc1ccccc1)NC1(C(=O)NCCN2CCOCC2)CCCCC1	none (no result: PfGluPho inh, M18AAP inhibitor)
Cc1ccsc1C=Nc1ccc(O)cc1	PfGluPho inh 84.0 (no result: UHRF1 binding, PRMT1 FP inh, MBD2 DNA inh)
O=[N+]([O-])c1ccc(O)c2cccnc12	none
O=C(OCc1nnc(-c2ccccc2)o1)C1CCN(S(=O)(=O)c2cccs2)CC1	none
Cc1ccc2nc(N3C(=O)C(O)=C(C(=O)c4ccco4)C3c3ccc(O)cc3)sc2c1 (stereo not drawn)	PRMT1 FP inh 21.2 (no result: PfGluPho inh)
CCOC(=O)c1c(C)[nH]c(C)c1C(=O)COC(=O)c1ccccc1O	none
CCC(C)NC(=O)CSc1ccc(NC(C)=O)cc1 (stereo not drawn)	none
CC1(OC(=O)C2CCCC2)C(=O)C=C2C=C(c3ccsc3)OC=C2C1=O (stereo not drawn)	none (no result: M18AAP inhibitor)
CC(C)(C)n1nc(C2CC2)cc1NC(=O)Nc1ccccc1	none (no result: PfGluPho inh, M18AAP inhibitor)
CC(=O)CC[C@@H]1CC[C@]2(CCCN(C(=O)C3CCCC3)C2)O1	none (no result: PfGluPho inh, M18AAP inhibitor)
O=C1CC(c2ccco2)CC(O)=C1C=NCC1NCCc2ccccc21 (stereo not drawn)	M18AAP inhibitor 28.8
N#CCC(=O)N/N=C/c1ccc(OCc2ccccc2)cc1	M18AAP inhibitor 30
COc1ccc(OC)c(NC(=O)c2c(NC(=O)CCC(=O)O)sc3c2CCCCC3)c1	M18AAP inhibitor 37
CC(C)(C)c1csc(NC(=O)Cc2ccc(S(=O)(=O)N3CCOCC3)s2)n1	UHRF1 binding 76.4 (no result: M18AAP inhibitor)
CC(=O)C1C(c2ccc(C)cc2)c2c(n[nH]c2C)CC1(C)O (stereo not drawn)	UHRF1 binding 23
N#C/C(=C\c1cccc(Br)c1)C(=O)N1CCCCC1	M18AAP inhibitor 30
O=S1(=O)c2ccc(Br)cc2OC2CCCC[C@@H]2N1Cc1ccccc1 (stereo partly drawn)	none (no result: PfGluPho inh, M18AAP inhibitor)
COc1ccc(CNC(=O)CSc2nc3ccccc3n2C(C)=O)cc1	UHRF1 binding 23.7
CCC[C@H]1[C@@H](NC(=O)c2cccc(N(C)C)c2)CC[C@@]23CCCN2C(=O)CCC[C@@H]13	none (no result: PfGluPho inh, M18AAP inhibitor)
Cc1cc(N2C(=O)C=CC2=O)c([N+](=O)[O-])cc1C	PfGluPho inh 91 (no result: UHRF1 binding, PRMT1 FP inh, MBD2 DNA inh)
Cc1nnc(SCC(=O)c2ccc(S(=O)(=O)N3CCOCC3)cc2)n1-c1ccccc1	PRMT1 FP inh 28.4
COC(=O)c1ccccc1NC(=O)CN1CCN(c2ccccn2)CC1	none
N#Cc1ccc(NC(=O)COC(=O)c2cccc(S(=O)(=O)N3CCCC3)c2)cc1	none (no result: M18AAP inhibitor)
CCNC(=S)Nc1ccc(C)c(Cl)c1	UHRF1 binding 25
O=C(Nc1nnc(Cc2ccc([N+](=O)[O-])cc2)s1)c1ccc2c(c1)OCO2	none
Cc1c(C(=O)N/N=C/c2ccccc2Cl)[nH][nH]c1=O	none (no result: PfGluPho inh, M18AAP inhibitor)
Nc1ccc(N)c(C(=O)O)c1	PfGluPho inh 71 (no result: UHRF1 binding, PRMT1 FP inh, MBD2 DNA inh, M18AAP inhibitor)
